Screening results deposited in PubChem BioAssay by National Center for Advancing Translational Sciences (NCATS).
TDP1 cell noCPT: qHTS for Inhibitors of human tyrosyl-DNA phosphodiesterase 1 (TDP1): qHTS in cells in absence of CPT; DT40 Tdp1-/- hTDP1 cells, no CPT, ATP luminescence, 48 h; Potency, µM (top dose mostly 46.2 µM), inactives show at the highest dose activity change, negative = growth inhibition, most hits filed as inhibitors; hit rate 15% among 420,000; note: nearly all actives have a fitted effect of over 55% in size
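Cells were dispensed at 400 per well, compounds added by pin tool, plates incubated ≥48 hr at 37 °C, then CellTiter-Glo added for 30 min at room temperature before luminescence reading. Line: DT40 Tdp1-/- complemented with hTDP1; camptothecin omitted.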
RORg inh: qHTS for inhibitors of ROR gamma transcriptional activity; Nuclear receptor ROR-gamma (Mus musculus), P51450; Drosophila S2 Gal4-RORgamma UAS-luciferase reporter, 20 h; Potency, µM (series often up to 53.6 µM), without a hit: at the highest dose activity change, negative = inhibition, most hits filed as inhibitors; hit rate 5.4% among 310,000; note: nearly all actives have a fitted effect of over 60% in size
Target sequence (P51450 whole entry, looked up, the tested form may be a part): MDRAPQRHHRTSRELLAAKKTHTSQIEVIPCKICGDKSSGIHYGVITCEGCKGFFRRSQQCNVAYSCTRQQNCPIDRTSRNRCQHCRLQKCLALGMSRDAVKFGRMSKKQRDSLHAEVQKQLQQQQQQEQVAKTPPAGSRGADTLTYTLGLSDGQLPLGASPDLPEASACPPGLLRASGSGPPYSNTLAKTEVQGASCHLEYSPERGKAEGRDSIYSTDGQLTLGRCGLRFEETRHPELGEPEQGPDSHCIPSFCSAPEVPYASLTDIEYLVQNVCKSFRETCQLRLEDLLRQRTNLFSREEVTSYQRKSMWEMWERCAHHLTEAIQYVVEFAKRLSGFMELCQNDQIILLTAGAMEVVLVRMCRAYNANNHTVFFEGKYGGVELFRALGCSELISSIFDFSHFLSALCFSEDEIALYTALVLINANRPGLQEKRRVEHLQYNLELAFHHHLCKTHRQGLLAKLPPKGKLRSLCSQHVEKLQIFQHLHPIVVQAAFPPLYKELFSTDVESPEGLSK
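Compounds are pin-transferred onto Drosophila Schneider cells expressing a copper-inducible Gal4–ROR gamma transactivation domain fusion. After 1 hr, copper sulfate is added to 700 uM final; luciferase is read 20 hr later.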
TDP1 block: qHTS Assay for Inhibitors of Tyrosyl-DNA Phosphodiesterase (TDP1) | Tyrosyl-DNA phosphodiesterase 1 (Homo sapiens), Q9NUW8 | recombinant TDP1, AlphaScreen DNA substrate cleavage | Potency, µM (series often up to 130 µM), inactives show at the top dose activity change, negative = inhibition, actives largely listed as inhibitors | hit rate 0.28% among 350,000 | AID 485290, 2010; note: nearly all actives have a fitted effect of over 40% in size
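Signal: AlphaScreen proximity between streptavidin donor and anti-FITC acceptor beads on intact substrate. Reaction: Tdp1 1 nM, substrate 15 nM final, 5 min RT after 15 min compound preincubation.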
TDP1 cell CPT: qHTS for Inhibitors of human tyrosyl-DNA phosphodiesterase 1 (TDP1): qHTS in cells in presence of CPT. chicken DT40 Tdp1-/-;hTDP1 cells + 20 nM CPT, ATP luminescence, 48 h. Potency, µM (titrated, usually from 46.2 µM), inactives show top-dose activity change, negative = growth inhibition, usual class: inhibitors. AID 686979, 2013. hit rate 12% among 420,000; note: nearly all actives have a fitted effect of over 55% in size
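Chicken DT40 Tdp1-/- cells complemented with human TDP1, 400 cells/well, exposed to compounds plus 20 nM camptothecin for at least 48 h at 37 C; viability read as ATP content by CellTiter-Glo luminescence.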
VP16 counter: VP16 counterscreen qHTS for inhibitors of ROR gamma transcriptional activity | hit rate 3.5% among 310,000 | AID 2546, 2010 | Drosophila S2 Gal4-VP16 UAS-luciferase, luminescence, 20 h | Potency, µM (doses to about 53.6 µM), without a hit: at the highest dose activity, negative = inhibition, hits mostly inhibitors;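 note: Gal4-VP16 expression switched on by copper sulfate through the metallothionein promoter; nearly all actives have a fitted effect of over 50% in size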
The depositor's hits bear a star; [ ] = remark or other dose. Hits are enriched below; roughly 19% of the tested compounds scored in any of these assays. Calls come from the whole dose curve; as a rule, active = well fitted curve in the direction sought with a large enough effect; inconclusive = small, poorly fitted or top-dose-only effect, or another doubt; inactive = no such curve, though single readings can be large; an effect the other way counts as inactive or inconclusive. % is set by controls: 0 for no effect and ±100 for the full control effect; potency is the fitted concentration of half-maximal effect.

Cc1cc(NC(=O)C2CCC2)n(-c2ccccn2)n1 was read as TDP1 cell noCPT inconclusive, RORg inh 12.6%, TDP1 block 4.1%, TDP1 cell CPT inconclusive and VP16 counter -3.0%.
`COc1cc(CNS(=O)(=O)c2ccc3c(c2)CC(C)N3C(C)=O)cc(OC)c1OC` (stereo not given) gave TDP1 cell noCPT inconclusive, RORg inh 28.9%, TDP1 block 5.1%, TDP1 cell CPT 10.3µM* and VP16 counter 22.4µM*.
For O=C(c1ccccc1)N(Cc1ccc(F)cc1)Cc1nc2ccccc2c(=O)[nH]1 the results were TDP1 cell noCPT -26.6%, RORg inh 3.55µM*, TDP1 block 2.7%, TDP1 cell CPT inconclusive and VP16 counter inconclusive.
Screening COc1ccc(NC(=O)c2ccc(NC(=O)CN3CCN(c4ccccc4OC)CC3)cc2)cc1 returned TDP1 cell noCPT 18.4µM* and TDP1 cell CPT inconclusive.
`Cn1cccc1C(=O)N1CCC2(CC1)CCN(C(c1ccccc1)c1ccccc1)CC2` gave TDP1 cell noCPT 14.6µM*, RORg inh -12.9%, TDP1 cell CPT inconclusive and VP16 counter 0.5%.
For C=CCCC(=O)N1CCC(n2nccc2NC(=O)c2ccc(OC)cc2)CC1 the results were TDP1 cell noCPT 1.0%, RORg inh 22.9%, TDP1 block 1.0%, TDP1 cell CPT 16.9% and VP16 counter 5.6%.
`CC(=O)c1c(C)[nH]c(C(=O)OCC(=O)N2CCc3ccccc3C2)c1C` gave TDP1 cell noCPT 16.4µM*, TDP1 block 1.4% and TDP1 cell CPT 23.1µM*.
O=C(N/N=C/c1cccc(Oc2ccccc2)c1)c1ccncc1 was read as TDP1 cell noCPT -3.0%, RORg inh inconclusive, TDP1 block 0.0%, TDP1 cell CPT -5.3% and VP16 counter inconclusive.
Screening CCn1c2ccccc2c2cc(NC(=O)CN(C)CC(=O)Nc3ccc(N4CCOCC4)cc3)ccc21 returned TDP1 cell noCPT 23.1µM*, RORg inh 27.3%, TDP1 block 4.3%, TDP1 cell CPT inconclusive and VP16 counter -11.3%.
Screening COc1ccc(-c2nnc(SC)nc2-c2ccc(OC)c([N+](=O)[O-])c2)cc1[N+](=O)[O-] returned TDP1 cell noCPT inconclusive and TDP1 cell CPT -6.8%.
`Cc1cc(C)c2c(CN3CCN(Cc4ccc5c(c4)OCO5)CC3)cc(=O)oc2c1` gave TDP1 cell noCPT 16.4µM*, RORg inh -11.3%, TDP1 block 4.0%, TDP1 cell CPT inconclusive and VP16 counter -7.1%.
`CCOc1ccc(/C=N/NC(=O)COc2ccccc2-c2ccccc2)cc1` gave TDP1 cell noCPT inconclusive, RORg inh -7.9%, TDP1 block 1.0%, TDP1 cell CPT 18.4µM* and VP16 counter -10.1%.
`CC(C)CCn1c(COc2ccccc2)n[nH]c1=S` gave TDP1 cell noCPT 12.1%, RORg inh 1.12µM*, TDP1 block 3.1%, TDP1 cell CPT 6.1% and VP16 counter inconclusive.
Screening CC(Sc1ccc(Cl)cc1)C(=O)NCc1ccc2c(c1)OCO2 (stereo not given) returned TDP1 cell noCPT -21.0%, RORg inh -19.6%, TDP1 block 4.7%, TDP1 cell CPT -24.2% and VP16 counter 2.4%.
CCCCn1nnc(NC(=S)NC(=O)c2ccc(OCC)c([N+](=O)[O-])c2)n1 was read as TDP1 cell noCPT 20.6µM*, RORg inh 2.82µM*, TDP1 block 6.8%, TDP1 cell CPT inconclusive and VP16 counter 2.51µM*.
For N#CCCn1c(=O)c(-c2cc(F)cc(F)c2)nc2cnc(Nc3ccccc3)nc21 the results were TDP1 cell noCPT 3.9%, RORg inh 11.0%, TDP1 cell CPT 1.9% and VP16 counter -2.3%.
`CCOC(=O)/C=C/C(=O)Nc1ccccc1-c1ccccc1NC(=O)/C=C/C(=O)OCC` gave TDP1 cell noCPT 5.17µM*, RORg inh inconclusive, TDP1 block -2.7%, TDP1 cell CPT 4.61µM* and VP16 counter inconclusive.
`Cc1ccccc1-c1noc(-c2ccc(NCc3cccnc3)c([N+](=O)[O-])c2)n1` gave TDP1 cell noCPT 2.31µM*, TDP1 block -2.9% and TDP1 cell CPT 4.11µM*.
For Oc1c(Cl)cc(Cl)cc1/C=N/Nc1ncc(Br)cn1 the results were TDP1 cell noCPT 1.3µM*, RORg inh inconclusive, TDP1 block -1.2%, TDP1 cell CPT 1.16µM* and VP16 counter 21.0%.
Screening CCOC(=O)CC(NS(=O)(=O)c1ccc2[nH]c3c(c2c1)CCCC3)c1ccccc1Cl (stereo not given) returned TDP1 cell noCPT inconclusive, TDP1 block 5.7% and TDP1 cell CPT 18.4µM*.
Screening CN(C)CCNC(=O)c1sc2nc(-c3ccccc3)cc(C(F)(F)F)c2c1N returned TDP1 cell noCPT 16.4µM*, RORg inh inconclusive, TDP1 block 2.8%, TDP1 cell CPT inconclusive and VP16 counter inconclusive.
`CCC(c1nnnn1C(C)(C)C)N(Cc1ccco1)Cc1cc2cccc(C)c2[nH]c1=O` (stereo not given) gave TDP1 cell noCPT inconclusive, RORg inh 0.5%, TDP1 block 5.6%, TDP1 cell CPT inconclusive and VP16 counter inconclusive.
For CC(=O)c1ccc(S(=O)(=O)Nc2cccc(-c3ccc(N4CCCCCC4)nn3)c2)cc1 the results were TDP1 cell noCPT -21.9%, TDP1 block 3.0% and TDP1 cell CPT -19.4%.
Screening O=C(Nc1ccc(Cc2ccncc2)cc1)c1ccc([N+](=O)[O-])o1 returned TDP1 cell noCPT inconclusive, TDP1 block 3.9% and TDP1 cell CPT inconclusive.
Screening COc1cccc(OCC(=O)Nc2c3c(nn2-c2ccccc2)CS(=O)(=O)C3)c1 returned TDP1 cell noCPT -10.0%, RORg inh -4.0%, TDP1 block -2.1%[56.1 µM], TDP1 cell CPT -25.6% and VP16 counter 3.0%.
Screening CCOCCCNCC(=O)Nc1cc(S(=O)(=O)N2CCOCC2)ccc1N1CCOCC1 returned TDP1 cell noCPT 4.5%, TDP1 block -0.1% and TDP1 cell CPT 0.2%.
For CNC(=O)COc1ccccc1C(=O)Nc1ccccc1 the results were TDP1 cell noCPT 7.7% and TDP1 cell CPT 27.8%.
For COc1ccc(-n2c3c(cc(C(=O)N4CCN(CCO)CC4)c2=O)C(=O)CC(C)(C)C3)cc1 the results were TDP1 cell noCPT -12.6%, RORg inh 20.6%, TDP1 block -2.3%, TDP1 cell CPT -5.4% and VP16 counter -0.6%.
